In PubChem BioAssay one finds composite z-score and composite Z-score data, which are given here for 15 compounds.

Activity calls are given as the source filed them.

For one test, the target named is Albumin (Bos taurus) (UniProt P02769). The experiment in a line: bovine serum albumin binders on microarray, profiling panel, artefact control for SMM control protein annotation, biochemical, small-molecule microarray, Alexa647 label, 635/667 nm fluorescence (AID 1118).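 Note: score merges 667 nm emission intensity and signal-to-noise per printed compound spot.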 The settings on record: BSA-A647 binding, fluorescence 635 nm, higher = more signal.
Test [1] can be described thus: small-molecule microarray binders of probe aXIP, primary screen, biochemical, NeuroSMM set, 635/667 nm fluorescence (AID 1119).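 Note: probe is the protein aXip251-270 applied at 1 µg/mL to compound-printed slides; binding of probe to printed compounds measured as 667 nm fluorescence plus signal to noise.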 The following applies: higher = more signal, called active from +8 up or from −8 down.
A short description of test [2]: small-molecule binders of probe aNOTCH3, primary screen, biochemical, small-molecule microarray, 635/667 nm fluorescence (AID 1120).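 Note: probe is a biotin-tagged antibody raised against NOTCH3 rather than NOTCH3 protein; score merges spot fluorescence near 667 nm with spot signal to noise.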 The following applies: higher = more signal.
A short description of test [3]: small-molecule binders of probe aNOTCH2, primary screen, biochemical, small-molecule microarray, 635/667 nm fluorescence (AID 1121).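 Note: score merges feature fluorescence read at 667 nm with its signal to noise.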 The following applies: higher = more signal.
The target in test [4] is Carbonic anhydrase 2 (Homo sapiens) (UniProt P00918). The test can be described thus: CAII small-molecule binders, profiling panel, biochemical, small-molecule microarray, Alexa647-labelled CAII (AID 1122). The settings on record: CAII-A647 binding fluorescence, higher = more signal.
Test [5] is described as follows: COS7 lysate on small-molecule microarray, probe aHis, 635 nm (AID 1123).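 Note: z-score combines 667nm fluorescence intensity with signal-to-noise per printed compound spot.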 The following applies: COS7 cell lysate, fluorescence, higher = more signal.
Test [6] is described as follows: compound binding in COS7 lysate, probe aLAP1, primary screen, cell lysate, small-molecule microarray (AID 1124).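 Note: lysate comes from COS7 cells expressing LAP1 and is applied at 0.3 µg/mL; score merges spot fluorescence near 667 nm with signal-to-noise over triplicate slides.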 The settings on record: probe aLAP1, fluorescence, higher = more signal.
Another test deals with Sam68 (KHDRBS1). The experiment in a line: Sam68 small-molecule binders, primary screen, biochemical, small-molecule microarray, 635 nm fluorescence (AID 1125).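 Note: score merges 667 nm channel intensity with signal to noise over triplicate slides.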 The settings on record: small-molecule microarray binding, higher = more signal.
For test [7], the system named is Chordin-like protein 2 (CHRDL2). The experiment in a line: CHRDL2 small-molecule binders, primary screen, biochemical, small-molecule microarray, 635 nm fluorescence (AID 1126).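 Note: printed compound slides probed with Chrdl2 protein at 4 µg/mL for 1 h at 4 C; score merges 667 nm emission intensity with signal to noise over three replicate slides.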 The settings on record: small-molecule microarray binding, fluorescence 635 nm; higher = more signal.
Test [8] has as its target Concanavalin-A (Canavalia ensiformis) (UniProt P02866). The test can be described thus: ConA small-molecule binders, primary screen, artefact control for SMM control protein annotation, biochemical, small-molecule microarray, Alexa647 label, 635 nm (AID 1127).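 Note: z combines 667 nm emission intensity with signal-to-noise across three replicate slides.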 The settings on record: ConA-A647 binding fluorescence, higher = more signal.

Chain of Albumin (Bos taurus) (P02769 whole entry, looked up): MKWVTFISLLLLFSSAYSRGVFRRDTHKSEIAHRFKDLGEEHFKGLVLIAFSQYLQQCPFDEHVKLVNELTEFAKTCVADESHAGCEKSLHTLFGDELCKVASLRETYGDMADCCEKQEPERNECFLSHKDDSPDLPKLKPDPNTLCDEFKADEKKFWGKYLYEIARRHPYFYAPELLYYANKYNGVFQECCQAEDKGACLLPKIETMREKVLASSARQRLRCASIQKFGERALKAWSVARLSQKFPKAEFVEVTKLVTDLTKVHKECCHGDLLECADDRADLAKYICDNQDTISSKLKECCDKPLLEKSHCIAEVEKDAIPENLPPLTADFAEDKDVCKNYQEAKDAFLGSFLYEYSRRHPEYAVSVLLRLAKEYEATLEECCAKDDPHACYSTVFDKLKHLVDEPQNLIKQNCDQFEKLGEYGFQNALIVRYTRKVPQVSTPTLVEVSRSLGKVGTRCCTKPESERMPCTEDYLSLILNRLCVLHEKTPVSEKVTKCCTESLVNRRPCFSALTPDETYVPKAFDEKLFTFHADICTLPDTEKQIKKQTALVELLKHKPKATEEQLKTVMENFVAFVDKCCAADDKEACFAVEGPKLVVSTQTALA
Chain of Concanavalin-A (Canavalia ensiformis) (P02866 whole entry, looked up): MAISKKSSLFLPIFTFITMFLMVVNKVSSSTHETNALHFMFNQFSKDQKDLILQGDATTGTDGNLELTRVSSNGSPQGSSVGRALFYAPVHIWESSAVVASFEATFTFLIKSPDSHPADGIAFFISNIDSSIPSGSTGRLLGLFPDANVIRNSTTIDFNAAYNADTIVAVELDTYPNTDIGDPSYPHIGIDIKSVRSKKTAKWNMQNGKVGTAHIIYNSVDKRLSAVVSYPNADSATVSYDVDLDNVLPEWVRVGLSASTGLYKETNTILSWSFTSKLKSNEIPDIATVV

Turning to `CCc1cccc(NC(=O)O[C@H]2[C@H](OC(=O)Nc3ccc4c(c3)OCO4)[C@H](OC(=O)Nc3ccc4c(c3)OCO4)[C@@H](OC)O[C@@H]2CO)c1`, the composite z-score is 0.208 with Albumin (Bos taurus); 0.337 in test [2]; 0.817 in test [3]; 0.486 in test [4]; 2.46 in [5]; -0.0378 in test [6]. For the same compound, the composite z-score with Sam68 (KHDRBS1) was 1.29; in test [7] it was -0.0095; in test [8] it was 1.14. Besides, in test [1], the composite Z-score was 1.31 (inactive).

Consider `CC(C)=CCN(C(=O)C#Cc1ccccc1)[C@H](CO)c1ccccc1`, for which the composite z-score is -0.105 with Albumin (Bos taurus); 0.0259 in test [2]; -0.0883 in [3]; -0.0216 in test [4]; 0.506 in test [5]; 0.0602 in test [6]. The composite z-score is 0.798 in the test on Sam68 (KHDRBS1), 0.902 in test [7] and 0.101 in test [8]. Further, in test [1], the composite Z-score was -0.0102 (inactive).

With `O=C1c2ccccc2[C@@]2(Cc3ccccc3N(Cc3ccccc3)C2=O)[C@H](c2ccc(CO)cc2)N1Cc1ccccc1`, the composite z-score with Albumin (Bos taurus) is -0.819; in test [2], -0.132; in test [3] it was -0.125; in test [4] it was 0.19; in test [5], -0.137; in test [6], 0.407. Further, the composite z-score in the test on Sam68 (KHDRBS1) is -0.42; in test [7], -0.845; in test [8], -0.571. In addition, the composite Z-score in test [1] is 0.225 (inactive).

With `CCCC=C(CCC)[C@@H](NS(=O)(=O)c1ccc(Cl)cc1)c1ccccc1`, the composite z-score with Albumin (Bos taurus) is 0.046; in test [2], -0.056; in test [3] it was 0.194; in [4], 0.281; in test [5], 0.829; in [6], 1.28. For the same compound, the values for the composite z-score (in the test with Sam68 (KHDRBS1); in [7]; in test [8]) were 0.127, -0.845 and 0.205, respectively. The composite Z-score in test [1] is -0.0223 (inactive).

Regarding `COC(=O)C1(CC(C)C)C=C2C(=C(C(C)C)C(=O)C2C)CN1` (stereo not given), the composite z-score with Albumin (Bos taurus) was -0.597; in [2] it was -0.0043; in test [3], -0.119; in test [4] it was 0.539; in test [5] it was 0.0678; in [6], -0.463. The results for the composite z-score (with Sam68 (KHDRBS1); in test [7]; in test [8]) were -0.923, -0.699 and -2.07, respectively. The composite Z-score in test [1] was 0.116 (inactive).

Turning to `COCCOC(=O)N1C(=O)[C@@]2(c3cc(C#CCC(C(=O)OC)C(=O)OC)ccc31)[C@H](C(=O)N1CCCCCCC1)[C@H]1C(=O)O[C@H](c3ccccc3)[C@H](c3ccccc3)N1[C@@H]2c1ccccc1OCCO`, the composite z-score in the test with Albumin (Bos taurus) is 0.847; in test [2], 1.91; in test [3] it was 0.689; in test [4], 0.761; in test [5], 3.14; in test [6] it was 1.16. Moreover, the composite z-score in the test on Sam68 (KHDRBS1) is 1.29; in test [7], 1.44; in test [8], 1.06. Also, the composite Z-score in test [1] was 0.269 (inactive).

With `COC(=O)c1ccc([C@H](NC(=O)c2ccccc2)[C@]2(C)C[C@H]2C2CCCCC2)cc1`, the composite z-score is 0.543 with Albumin (Bos taurus); 0.237 in test [2]; -0.0282 in test [3]; 0.158 in test [4]; 1.89 in test [5]; 0.416 in [6]. For the same compound, the composite z-score was 0.715 in the test with Sam68 (KHDRBS1), -0.941 in test [7] and 0.551 in test [8]. Further, the composite Z-score in test [1] was 0.293 (inactive).

For `COC(=O)[C@@]1(Cc2ccccc2CN=[N+]=[N-])COC(c2ccc(OCCCO)cc2)=N1`, the composite z-score with Albumin (Bos taurus) was 0.426; in test [2], -0.425; in test [3] it was -0.0959; in [4], 0.0365; in test [5] it was 2.27; in test [6], -0.365. In addition, the composite z-score is 0.424 in the test on Sam68 (KHDRBS1), -2.4 in test [7] and -1.38 in test [8]. Besides, the composite Z-score in test [1] was 0.978 (inactive).

For the compound `CCCCCN1CC=CC23O[C@@H]4C=CCOC(=O)[C@@H]4[C@H]2C(=O)N(CCCCCO)[C@@H]3C1=O` (stereo not given in full), the composite z-score with Albumin (Bos taurus) was 0.994; in test [2], -0.137; in test [3], -0.146; in test [4], 0.854; in test [5], 0.263; in test [6], 0.0344. The figures for the composite z-score (in the test on Sam68 (KHDRBS1); in [7]; in [8]) were -0.172, -1.31 and -0.56, respectively. Also, in test [1], the composite Z-score is 0.358 (inactive).

Take `COCCOC(=O)N1C(=O)[C@@]2(c3cc(C#Cc4ccc(OC)cc4)ccc31)[C@H](c1ccc(OCCO)cc1)N1[C@H](c3ccccc3)[C@H](c3ccccc3)OC(=O)[C@H]1[C@@H]2C(=O)N1CCCCCCC1`: the composite z-score in the test with Albumin (Bos taurus) was found to be 0.807; in test [2], 1.29; in [3], 0.177; in [4], 0.4; in [5] it was 2.92; in test [6], 1.23. In addition, the composite z-score is 1.25 in the test on Sam68 (KHDRBS1), 1.31 in test [7] and 0.927 in [8]. Besides, in test [1], the composite Z-score is 1.44 (inactive).

With `C=C(C(=O)CC[C@@H](OC(C)=O)c1cccc(OCCO)c1)C(C)C`, the composite z-score with Albumin (Bos taurus) is 0.371; in test [2] it was -0.0311; in [3] it was -0.148; in test [4] it was 0.862; in test [5], 1.82; in [6] it was 0.0326. Moreover, the composite z-score in the test with Sam68 (KHDRBS1) was 0.813; in test [7], -0.298; in test [8] it was 0.691. Further, the composite Z-score in test [1] is 0.566 (inactive).

Turning to `CCCCCCCCCCC(O)C1C=CC2C(=O)N(C)C(=O)C2N1N1CCCCC1` (stereo not given), the composite z-score with Albumin (Bos taurus) is -0.377; in test [2] it was -0.256; in [3], -0.135; in test [4], -0.284; in test [5] it was 0.879; in test [6], 0.582. Moreover, the results for the composite z-score (in the test on Sam68 (KHDRBS1); in [7]; in test [8]) were -0.555, -2.31 and -1.13, respectively. For the same compound, in test [1], the composite Z-score is -0.0231 (inactive).

Turning to `Cc1ccc(S[C@]2(C(=O)NCCCN(C)C)CC(=O)N(Cc3ccccc3Cl)[C@@H]2c2ccc(CO)cc2I)cc1`, the composite z-score with Albumin (Bos taurus) is -0.153; in test [2], -0.136; in test [3] it was -0.142; in test [4], 0.815; in test [5] it was 0.429; in test [6] it was 0.0345. The composite z-score in the test on Sam68 (KHDRBS1) is -0.406; in test [7], -0.697; in test [8] it was -0.708. Besides, the composite Z-score in test [1] was 0.153 (inactive).

Turning to `COc1ccc(NC(=O)O[C@H]2[C@H](OC(=O)Nc3ccc4c(c3)OCO4)[C@H](OC(=O)Nc3ccc4c(c3)OCO4)[C@@H](OC)O[C@@H]2CO)cc1`, the composite z-score was -0.0357 with Albumin (Bos taurus); 0.037 in [2]; -0.117 in test [3]; 0.609 in [4]; 1.36 in [5]; 1.16 in test [6]. In addition, the composite z-score was found to be 1.26 in the test with Sam68 (KHDRBS1), 0.0872 in test [7] and 1.02 in [8]. For the same compound, the composite Z-score in test [1] was -0.102 (inactive).

With `CCOC(=O)C[C@H]1[C@H](OC(=O)Cc2ccc3c(c2)OCO3)[C@@H](NC(=O)c2ccccc2)c2cc(OCCCO)ccc2N1C(=O)Cc1ccc(OC)cc1`, the composite z-score in the test with Albumin (Bos taurus) was 0.521; in [2], -0.116; in test [3] it was -0.0974; in test [4], 0.544; in test [5], 1.04; in test [6], -0.0337. Further, the composite z-score is 0.683 with Sam68 (KHDRBS1), -0.302 in test [7] and 0.808 in test [8]. The composite Z-score in [1] was -0.751 (inactive).
